Where “and” joins values, the source holds several entries; their conditions need not be identical. Equal values may be shown once. Calls of active or inactive are those of the source. Cut-off read from the data, not from the text of the source, unless noted: active = inhibition above about 80%; inactive = the rest.
Tests used:
[1] = target: NAD(+) hydrolase SARM1 (Homo sapiens) (UniProt Q6SZW1); assay: blocking NAD cleavage by SARM1 SAM-TIR – cell lysate, NAD-Glo luminescence (AID 1508614;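 active = compound whose remaining NAD level is above about 45 nM, limit read from the data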;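 note: higher remaining NAD means stronger inhibition of SARM1 NADase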); settings: SAM-TIR HEK293T lysate NADase, at 1 µM, stronger effect = higher value
[2] = galactose survival enhancers in mitochondrial complex I cybrids – cell-based, galactose medium, ATP luminescence, primary screen (AID 1645843;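 active = z-score of at least 1.8 in each of two replicates, scored against plate mean and spread of sample wells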;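 note: positive z means more ATP and so rescue of galactose-driven cybrid death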); settings: complex I mutant cybrid cells, 72 h, stronger effect = higher value
[3] = target: Mitogen-activated protein kinase 7 (Homo sapiens) (UniProt Q13164); assay: Gal4-ERK5 driven luciferase induction – cell-based, HTS, primary screen (AID 1508626;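 active = luciferase signal above three times the same-plate solvent-only control wells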;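 note: luciferase driven by Gal4-ERK5 fusion binding five Gal4 sites before minimal TATA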); settings: HeLa Gal4-ERK5 transactivation, 18 h, at 5 µM, stronger effect = higher value
[4] = growth inhibition, single agent or in combination, cell-based, chromothripsis tumors, cisplatin or BGB combos (AID 1671449); settings: LFS_MB_P medulloblastoma cells;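 note: cells exposed for 96 hours; 0% = vehicle DMSO and 100% = killing by high DMSO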
[5] = growth inhibition, single agent and combos, cell-based, chromothripsis tumors, cisplatin or BGB combos (AID 1671450); settings: HDN33 neuroblastoma cells, stronger effect = higher value;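 note: cells exposed to compound for four days; 0% = vehicle DMSO and 100% = cell killing by high DMSO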
[6] = growth inhibition, single agents and combos, ICB984, cell-based, cisplatin or BGB combos, synergistic combos for chromothripsis tumors (AID 1671451; call rule not given here;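 note: cells exposed for 96 hours before readout; 0% = vehicle DMSO and 100% = killing by high DMSO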); settings: ICB984 medulloblastoma cells, drug combinations, stronger effect = higher value
[7] = growth inhibition, single agents and combos, LFS_MB_1R, cell-based, cisplatin or BGB combos, synergistic combos for chromothripsis tumors (AID 1671452); settings: LFS_MB_1R medulloblastoma cells, stronger effect = higher value;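 note: cells exposed for 96 hours before readout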
[8] = growth inhibition, single agents and combos, HTB85, cell-based, BGB or cisplatin IC20 combos, synergistic combos for chromothripsis tumors (AID 1671453); settings: HTB85 osteosarcoma cells, drug combinations, stronger effect = higher value;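 note: cells exposed for 96 hours before readout; 0% = vehicle DMSO and 100% = high DMSO killing control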
[9] = growth inhibition, single agents and combos, CRL2098, cell-based, BGB or cisplatin IC20 combos, synergistic combos for chromothripsis tumors (AID 1671454); settings: CRL2098 osteosarcoma cells, drug combinations, stronger effect = higher value;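 note: cells exposed for 96 h before readout; 0% = vehicle DMSO and 100% = killing by high DMSO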
[10] = growth inhibition, single agents and combos, HD-MB03, cell-based, BGB or cisplatin IC20 combos, synergistic combos for chromothripsis tumors (AID 1671455; in the data active = inhibition above about 83%;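 note: 0% = vehicle DMSO and 100% = high DMSO as cytotoxic control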); settings: HD-MB03 medulloblastoma cells, stronger effect = higher value
[11] = growth inhibition, single agents and combos, UWB1.289, cell-based, BGB or cisplatin combos, synergistic combos for chromothripsis tumors (AID 1671456); settings: UWB1.289 ovarian carcinoma cells, stronger effect = higher value;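 note: cells exposed to compound for four days; 0% = vehicle DMSO and 100% = killing by high DMSO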
[12] = growth inhibition, single agents and combos, LFS_MB_2R, cell-based, cisplatin combos, synergistic combos for chromothripsis tumors (AID 1671457); settings: LFS_MB_2R medulloblastoma cells, stronger effect = higher value;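 note: cells exposed to compound for four days before readout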
[13] = growth inhibition, MDA-MB-436, cell-based, BGB or cisplatin combos, synergistic combos for chromothripsis tumors (AID 1671458; call rule not given here;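 note: cells exposed for 96 hours; 0% = vehicle DMSO and 100% = killing by high DMSO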); settings: MDA-MB-436 breast carcinoma growth inhibition, drug combinations, stronger effect = higher value
[14] = UWB1.289_BRCA1 ovarian cancer growth, cell-based, BGB or cisplatin combinations (AID 1671459); settings: UWB1.289 BRCA1 ovarian carcinoma, drug combinations, stronger effect = higher value
[15] = drug combination toxicity in non-malignant astrocytes – cell-based, BGB or cisplatin IC20 combos, cytotoxicity control for chromothriptic childhood tumor combination screen (AID 1671460); settings: Human astrocytes, viability inhibition, drug combinations, at 0.5 µM, stronger effect = higher value;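 note: cells exposed to compounds for 96 hours before viability readout; 0% = vehicle and 100% = killing control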
[16] = BT084 cell growth, single and combined drugs, ICGC_MB145, cisplatin and BGB IC40 combos (AID 1671461); settings: BT084 medulloblastoma cells, drug combinations, stronger effect = higher value;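 note: cells exposed to drugs for 96 hours; 0% = vehicle DMSO and 100% = high DMSO full killing control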
[17] = RCMB18 cell growth, single agent and combined, cisplatin and BGB IC40 combos (AID 1671462); settings: RCMB18 medulloblastoma cells, stronger effect = higher value;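 note: cells exposed to compound for four days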
[18] = CRL1545 cell growth, single agent and combined, cisplatin and BGB IC20 combos (AID 1671464); settings: CRL1545 osteosarcoma cells, stronger effect = higher value;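 note: cells exposed to compound for 96 hours before readout; 0% = vehicle DMSO and 100% = high DMSO killing control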
[19] = measured here: combination with BGB IC40, at 0.05 µM
[20] = measured here: with BGB IC20 combination, at 0.5 µM
[21] = measured here: with cisplatin IC20 combination, at 0.5 µM
[22] = measured here: combination with cisplatin, at 0.5 µM
[23] = measured here: combination with cisplatin, at 5 µM

NAD(+) hydrolase SARM1 (Homo sapiens), sequence (Q6SZW1 whole entry, looked up): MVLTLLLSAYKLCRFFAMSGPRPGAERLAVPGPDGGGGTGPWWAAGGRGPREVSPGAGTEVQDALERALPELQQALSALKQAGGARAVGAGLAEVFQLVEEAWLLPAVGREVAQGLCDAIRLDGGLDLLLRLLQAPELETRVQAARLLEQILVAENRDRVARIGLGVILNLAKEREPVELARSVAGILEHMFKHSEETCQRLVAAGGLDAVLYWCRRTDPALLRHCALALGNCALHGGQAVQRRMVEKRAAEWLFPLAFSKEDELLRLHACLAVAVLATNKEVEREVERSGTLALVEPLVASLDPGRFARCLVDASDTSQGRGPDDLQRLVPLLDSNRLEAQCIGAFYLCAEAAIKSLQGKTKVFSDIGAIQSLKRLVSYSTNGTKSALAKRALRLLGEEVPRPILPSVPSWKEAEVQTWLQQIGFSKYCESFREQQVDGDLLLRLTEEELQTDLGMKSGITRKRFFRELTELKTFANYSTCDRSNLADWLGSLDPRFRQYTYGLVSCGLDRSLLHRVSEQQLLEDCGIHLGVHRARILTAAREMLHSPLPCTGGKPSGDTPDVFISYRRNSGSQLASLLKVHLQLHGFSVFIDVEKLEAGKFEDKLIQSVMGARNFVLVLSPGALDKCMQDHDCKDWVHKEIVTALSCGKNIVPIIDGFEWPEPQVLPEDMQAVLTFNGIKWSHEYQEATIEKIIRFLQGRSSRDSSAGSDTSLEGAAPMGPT
Mitogen-activated protein kinase 7 (Homo sapiens), sequence (Q13164 whole entry, looked up, the tested form may be a part): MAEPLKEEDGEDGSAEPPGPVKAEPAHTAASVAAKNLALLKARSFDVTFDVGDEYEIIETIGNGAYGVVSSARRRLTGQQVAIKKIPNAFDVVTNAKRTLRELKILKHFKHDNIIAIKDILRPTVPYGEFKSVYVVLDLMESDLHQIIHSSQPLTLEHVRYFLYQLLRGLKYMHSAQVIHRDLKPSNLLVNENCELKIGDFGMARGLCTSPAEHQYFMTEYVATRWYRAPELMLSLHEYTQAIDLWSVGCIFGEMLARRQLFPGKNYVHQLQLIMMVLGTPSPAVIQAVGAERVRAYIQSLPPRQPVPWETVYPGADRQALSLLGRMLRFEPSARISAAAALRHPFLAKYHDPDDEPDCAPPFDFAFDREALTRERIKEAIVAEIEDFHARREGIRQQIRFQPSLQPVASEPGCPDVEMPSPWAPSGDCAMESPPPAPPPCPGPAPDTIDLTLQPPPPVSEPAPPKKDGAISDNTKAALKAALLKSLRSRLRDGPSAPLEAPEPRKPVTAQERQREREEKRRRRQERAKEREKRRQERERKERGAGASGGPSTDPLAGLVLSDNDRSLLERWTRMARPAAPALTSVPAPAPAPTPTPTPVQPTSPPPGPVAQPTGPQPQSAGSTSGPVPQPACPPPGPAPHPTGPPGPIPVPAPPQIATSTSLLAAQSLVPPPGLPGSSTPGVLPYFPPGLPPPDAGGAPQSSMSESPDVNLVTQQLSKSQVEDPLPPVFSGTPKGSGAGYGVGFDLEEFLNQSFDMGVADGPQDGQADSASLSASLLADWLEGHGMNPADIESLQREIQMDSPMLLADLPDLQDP

In the case of `CCCOc1ccccc1-c1nc2n[nH]nc2c(=O)[nH]1`, the remaining NAD [1] is reported as 10 nM (inactive) and the z-score [2] is reported as 0.78 (inactive) and -0.305 (inactive) and 1.09 (inactive).

With `CSc1ccc2c(c1)C(N1CCN(C)CC1)Cc1ccccc1S2` (stereo not given) the remaining NAD [1] was 10 nM (inactive) and the z-score [2] was -1.29 (inactive) and -1.22 (inactive) and -2.1 (inactive).

For `CCn1cc(C(=O)O)c(=O)c2cc(F)c(N3CCNC(C)C3)c(F)c21` (stereo not given), the remaining NAD [1] was 10 nM (inactive), the luciferase signal [3] was 36 AU (inactive) and the z-score [2] was 0.475 (inactive) and -0.065 (inactive). The inhibition ([4]; at 0.5 µM, stronger effect = higher value) was -15.3% (inactive) and -10.6% (inactive), the inhibition ([4]; measured here: combination with BGB IC20, at 0.005 µM) was -5.89% and -31.7% and the inhibition ([4]; measured here: combination with BGB IC40, at 0.005 µM) was -27.7% and -17%. The inhibition [4, 19] was -32.7% and -10.2%, the inhibition ([4]; measured here: combination with cisplatin, at 0.5 µM, stronger effect = higher value) was -27.9% and -16% and the inhibition ([4]; measured here: combination with cisplatin, at 5 µM, stronger effect = higher value) was -19.1% and -19.2%. For the same compound, the inhibition ([5]; BGB combo, at 5 µM) was -42.8% and -11.5%, the inhibition ([5]; at 0.5 µM) was -39.6% (inactive) and -19.9% (inactive) and the inhibition ([5]; cisplatin combo, at 5 µM) was -22.1% and -6.52%. The inhibition [5, 20] was -33.5% and -33.9%, the inhibition [5, 21] was -40.2% and -6.39% and the inhibition ([5]; single agent, at 5 µM) was -51.7% and -21.7%. For the same compound, the inhibition ([6]; BGB IC20 combo, at 0.005 µM) was -2.68% and 6.83%, the inhibition ([6]; BGB IC40 combo, at 0.005 µM) was -5.47% and -12.9% and the inhibition ([6]; BGB IC40 combo, at 0.05 µM) was -30.9% and -16.1%. The inhibition ([6]; at 0.5 µM) was -32.8% (inactive) and -22.8% (inactive), the inhibition ([6]; cisplatin combo, at 0.05 µM) was -34.5% and -19.4% and the inhibition ([6]; cisplatin combo, at 0.5 µM) was -41.4% and -25.5%. The inhibition ([6]; cisplatin combo, at 5 µM) was -38.8% and -8.31%, the inhibition ([6]; measured here: 5 uM single agent, at 5 µM) was -28.6% and -13.7% and the inhibition ([7]; at 0.5 µM) was -35.3% (inactive) and -9.61% (inactive). The inhibition [7, 19] was -24.9% and -19.8%, the inhibition [7, 22] was -39.3% and -32.8% and the inhibition [7, 23] was -53.1% and -17.8%. The inhibition ([8]; at 0.5 µM) was -42.2% (inactive) and 22% (inactive), the inhibition ([8]; measured here: with BGB IC20, at 0.5 µM) was -50.9% and 58.5% and the inhibition ([8]; measured here: with BGB IC20, at 5 µM) was -41.8% and 56%. For the same compound, the inhibition ([8]; measured here: with cisplatin IC20, at 0.5 µM) was -43.1% and 12.8%, the inhibition ([8]; measured here: with cisplatin IC20, at 5 µM) was -15.2% and -22.2% and the inhibition ([8]; single agent, at 5 µM) was -37.9% and -11.7%. For the same compound, the inhibition ([9]; at 0.5 µM) was -101% (inactive) and -12.1% (inactive), the inhibition ([9]; measured here: combination with BGB at IC20, at 0.5 µM) was -94% and -48.1% and the inhibition ([9]; measured here: combination with cisplatin at IC20, at 0.5 µM) was -123% and -10.4%. The inhibition ([10]; at 0.5 µM) was -11.4% (inactive) and -9.63% (inactive), the inhibition ([10]; measured here: combo with BGB at IC20, at 0.5 µM) was -10.9% and -2.68% and the inhibition ([10]; measured here: combo with cisplatin at IC20, at 0.5 µM) was -12.2% and -16.4%. For the same compound, the inhibition ([11]; at 0.5 µM) was -5.87% (inactive) and 3.27% (inactive), the inhibition ([11]; measured here: inhibition with BGB combination, at 0.05 µM) was -15.8% and -6.81% and the inhibition ([11]; measured here: inhibition with cisplatin combination, at 0.05 µM) was -31.3% and -16.8%. For the same compound, the inhibition ([12]; at 0.5 µM) was -11.7% (inactive) and -17.4% (inactive), the inhibition [12, 22] was -16.5% and -22.2% and the inhibition [12, 23] was -74.9% and -58.2%. For the same compound, the inhibition ([13]; at 0.5 µM) was -41.7% (inactive) and -18.1% (inactive), the inhibition ([13]; measured here: BGB combination, at 0.5 µM) was -27.8% and -13.8% and the inhibition ([13]; measured here: BGB combination, at 5 µM) was -28.2% and -9.38%. The inhibition ([13]; measured here: cisplatin combination, at 0.5 µM) was -66.9% and -25.1%, the inhibition ([13]; measured here: cisplatin combination, at 5 µM) was -19.8% and -29.7% and the inhibition ([14]; BGB combination, concentration series, at 5 µM) was -32.2% and -2.47%. The inhibition ([14]; at 0.5 µM) was -9.31% (inactive) and 2.01% (inactive), the inhibition ([14]; cisplatin combination, concentration series, at 5 µM) was -6.73% and 11.3% and the inhibition [15] was -10.6% (inactive) and 4.2% (inactive). For the same compound, the inhibition ([15]; measured here: combo with BGB IC20) was -11.6% and -0.829%, the inhibition ([15]; measured here: combo with cisplatin IC20) was -24.3% and -1.68% and the inhibition ([16]; at 0.5 µM) was -29.5% (inactive) and -34.2% (inactive). For the same compound, the inhibition ([16]; cisplatin combination, at 0.5 µM) was -4.32% and -19.8%, the inhibition ([16]; cisplatin combination, at 5 µM) was -10.2% and -20.4% and the inhibition ([16]; measured here: BGB IC40 combination 0.05 uM, at 0.05 µM) was -19.8% and -12.4%. The inhibition ([16]; single agent, at 5 µM) was -14.7% and -12.9%, the inhibition ([17]; at 0.5 µM) was -20.2% (inactive) and -5.16% (inactive) and the inhibition ([17]; cisplatin combo, at 5 µM) was -24.3% and 18.4%. For the same compound, the inhibition ([17]; measured here: BGB IC40 combination, at 0.05 µM) was -16.8% and -25.7%, the inhibition [17, 22] was -27.2% and 7.44% and the inhibition ([17]; single agent, at 5 µM) was -21.5% and -4.86%. For the same compound, the inhibition ([18]; at 0.5 µM) was -53.2% (inactive) and 15% (inactive), the inhibition [18, 20] was -48% and 1.95% and the inhibition [18, 21] was -59.3% and 19.8%. For the same compound, the inhibition ([18]; single agent, at 0.05 µM) was -84.2% and 11.3% and the inhibition ([18]; single agent, at 5 µM) was -56% and 4.55%.
